Laboratory results as given in the supplement of paper PMC9262897, “Low-cost anti-mycobacterial drug discovery using engineered E. coli” (Nature Communications, 2022).
Counter-ions that a name gives are not always drawn. ± gives the standard deviation of the averaged measurements.

test system: E. coli TESEC Alr+ wild-type control; assay: growth (OD600 after 10 h); higher = more growth (less inhibition); details: compound 0.1 mM; raw OD600 reference: median of DMSO wells 0.49, cell-free background 0.052
Description: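 TESEC Mtb Alr E. coli (ΔaraC ΔtolC ΔentC Δalr ΔdadX, arabinose-inducible Mtb Alr) or the Alr+ wild-type control strain, grown in defined M9-fructose medium without D-alanine in 96-well plates with Prestwick library compounds at 0.1 mM and 1% DMSO. Low Alr induction is 0.1 µM arabinose and high induction is 10 mM arabinose.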

Row | Compound | growth
1 | N=C(N)NC(=N)NCCc1ccccc1 [Phenformin hydrochloride] | 0.469 ± 0.053
2 | CCN(CC)C(=O)C1(c2ccccc2)CC1CN (stereo not given) [Milnacipran hydrochloride] | 0.547 ± 0.052
3 | COc1ccccc1N1CCN(CCCCNC(=O)c2ccc3ccccc3c2)CC1 | 0.374 ± 0.0092
4 | CCOC(=O)OC(C)OC(=O)[C@@H]1N2C(=O)[C@@H](NC(=O)[C@H](N)c3ccccc3)[C@H]2SC1(C)C (stereo not given in full) [Bacampicillin hydrochloride] | 0.611 ± 0.013
5 | CN1CC2c3ccccc3Oc3ccc(Cl)cc3C2C1 (stereo not given) [Asenapine maleate] | 0.44 ± 0.01
6 | CC(C)NC[C@@H](O)COc1cccc2ccccc12 [(R)-Propranolol hydrochloride] | 0.58 ± 0.019
7 | CO[C@H]1C[C@H](O[C@H]2[C@H](C)[C@@H](O[C@@H]3O[C@H](C)C[C@H](N(C)C)[C@H]3OC(C)=O)[C@@H](C)C[C@@]3(CO3)C(=O)[C@H](C)[C@@H](OC(C)=O)[C@@H](C)[C@@H](C)OC(=O)[C@@H]2C)O[C@@H](C)[C@@H]1OC(C)=O [Troleandomycin] | 0.0617 ± 0.0015
8 | CC1(C)S[C@@H]2[C@H](NC(=O)Cc3ccccc3)C(=O)N2[C@H]1C(=O)O [Benzylpenicillin sodium] | 0.533 ± 0.11
9 | COc1ccc2cc([C@H](C)C(=O)O)ccc2c1 [Naproxen] | 0.5599 ± 0.0025
10 | CC[N+](CC)(CC)CCC(O)(c1ccccc1)C1CCCCC1 (stereo not given) [Tridihexethyl chloride] | 0.437 ± 0.045
11 | CCN(CC)CCNc1ccc(CO)c2sc3ccccc3c(=O)c12 [Hycanthone] | 0.377 ± 0.0077
12 | O=C1[C@H](CC[C@H](O)c2ccc(F)cc2)[C@@H](c2ccc(O)cc2)N1c1ccc(F)cc1 [Ezetimibe] | 0.0525 ± 0.0014
13 | COc1cc(NC(C)CCCN)c2ncccc2c1 (stereo not given) [Primaquine diphosphate] | 0.267 ± 0.025
14 | CN(C)CCOC(=O)COc1ccc(Cl)cc1 [Meclofenoxate hydrochloride] | 0.511 ± 0.083
15 | O=C(O)CN(CCN(CC(=O)O)CC(=O)O)CCN(CC(=O)O)CC(=O)O [Pentetic acid] | 0.0804 ± 0.0038
16 | C1CCC(C(CC2CCCCN2)C2CCCCC2)CC1 (stereo not given) [Perhexiline maleate] | 0.0486 ± 0.00055
17 | S=c1[nH]cnc2nc[nH]c12 [Mercaptopurine] | 0.234 ± 0.018
18 | CN1[C@@H]2CC[C@H]1C[C@@H](OC(=O)c1c[nH]c3ccccc13)C2 [Tropisetron HCl] | 0.53 ± 0.08
19 | CC(Oc1ccccc1)C(=O)N[C@@H]1C(=O)N2[C@@H]1SC(C)(C)[C@@H]2C(=O)O (stereo not given in full) [Phenethicillin potassium salt] | 0.482 ± 0.075
20 | NC1CCN(c2c(F)cc3c(=O)c(C(=O)O)cn(C4CC4)c3c2Cl)C1 (stereo not given) [Clinafloxacin] | 0.05277 ± 0.00038

Row | Compound | growth
21 | CC(=O)Oc1ccccc1C(=O)O [Acetylsalicylic acid] | 0.504 ± 0.027
22 | Cc1ncc([N+](=O)[O-])n1CC(O)CCl (stereo not given) [Ornidazole] | 0.43 ± 0.049
23 | CCCc1nn(C)c2c(=O)[nH]c(-c3cc(S(=O)(=O)N4CCN(C)CC4)ccc3OCC)nc12 [Sildenafil] | 0.456 ± 0.045
24 | Oc1ccc(OCc2ccccc2)cc1 [Monobenzone] | 0.477 ± 0.012
25 | COC(=O)[C@H](c1ccccc1Cl)N1CCc2sccc2C1 [Clopidogrel] | 0.3176 ± 0.0024
26 | COc1cc2nc(N3CCN(C(=O)C4CCCO4)CC3)nc(N)c2cc1OC (stereo not given) [Terazosin hydrochloride] | 0.443 ± 0.035
27 | O=C1CCC(N2C(=O)c3ccccc3C2=O)C(=O)N1 (stereo not given) [Thalidomide] | 0.513 ± 0.072
28 | CC[N+](CC)(CC(=O)Nc1c(C)cccc1C)Cc1ccccc1 [Denatonium benzoate] | 0.439 ± 0.016
29 | Cc1cc(CC(=O)O)n(C)c1C(=O)c1ccc(Cl)cc1 [Zomepirac sodium salt] | 0.476 ± 0.083
30 | CCN(CC)C(=O)Nc1ccc(OCC(O)CNC(C)(C)C)c(C(C)=O)c1 (stereo not given) [Celiprolol HCl] | 0.455 ± 0.027
31 | CCOC(=O)[C@H](CCc1ccccc1)N[C@@H](C)C(=O)N1Cc2ccccc2C[C@H]1C(=O)O [Quinapril HCl] | 0.477 ± 0.15
32 | CCCCCCC[N+](CC)(CC)CCCCc1ccc(Cl)cc1 [Clofilium tosylate] | 0.0487 ± 0.00091
33 | Cn1c(=O)c2[nH]cnc2n(C)c1=O [Aminophylline] | 0.513 ± 0.08
34 | C=C(NC(=O)C(=C)NC(=O)c1csc(C2=N[C@@H]3c4csc(n4)[C@H]4NC(=O)c5csc(n5)[C@H]([C@](C)(O)[C@@H](C)O)NC(=O)[C@H]5CSC(=N5)/C(=C/C)NC(=O)[C@H]([C@@H](C)O)NC(=O)c5csc(n5)[C@]3(CC2)NC(=O)[C@H](C)NC(=O)C(=C)NC(=O)[C@H](C)NC(=O)[C@H]([C@@H](C)CC)N[C@@H]2C=Cc3c([C@H](C)O)cc(nc3[C@H]2O)C(=O)O[C@@H]4C)n1)C(N)=O [Thiostrepton] | 0.603 ± 0.094
35 | COc1cccc2c1C(=O)c1c(O)c3c(c(O)c1C2=O)C[C@@](O)(C(=O)CO)C[C@@H]3O[C@H]1C[C@H](N)[C@@H](O)[C@H](C)O1 [Epirubicin hydrochloride] | 0.0592 ± 0.0032
36 | CC(CN(C)C)C(C)(O)Cc1ccc(Cl)cc1 (stereo not given) [Clobutinol hydrochloride] | 0.588 ± 0.083
37 | CC1(C)O[C@@H]2C[C@H]3[C@@H]4C[C@H](F)C5=CC(=O)C=C[C@]5(C)[C@H]4[C@@H](O)C[C@]3(C)[C@]2(C(=O)CO)O1 [Flunisolide] | 0.418 ± 0.031
38 | CC(C)(C)NCC(O)c1ccc(O)c(CO)c1 (stereo not given) [Salbutamol] | 0.528 ± 0.092
39 | Clc1ccc(CCC(Cn2ccnc2)Sc2c(Cl)cccc2Cl)cc1 (stereo not given) [Butoconazole nitrate] | 0.0876 ± 0.003
40 | CNCC[C@@H](Oc1ccccc1C)c1ccccc1 [Tomoxetine hydrochloride] | 0.441 ± 0.016
